Consider 6 compounds from PubChem BioAssay (EPA / NIEHS).

SMILES strings stand for the structures. Several values for one entry are separate records, joined by “and”; a condition that tells them apart may be missing. Equal values may be shown once. Where a structure was tested more than once in an assay, its records may differ in their call. Activity calls are given as the source filed them. How the source made its calls: active means hit-call score of the fitted dose curve at least 0.9, where 1 is the maximum; inactive means score below 0.9.

Test [1] is described as follows: BSK_CASM3C_SRB: Viability Assessment in the BioMAP Diversity Plus: CASM3C Assay (AID 2283050).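 Further: cells exposed to compound for 24 h.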 As to conditions: primary human coronary artery smooth muscle cells.
Read-out in test [2]: Thrombomodulin, THBD (gene 7056)
The experiment in a line: BSK_CASM3C_Thrombomodulin: BioMAP Diversity Plus: CASM3C Assay for Thrombomodulin Biomarker Activity (AID 2283051).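 Further: thrombomodulin protein level measured by ELISA 24 h after dosing.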 As to conditions: primary human coronary artery smooth muscle cells; actives raise or lower the signal.

Read-out in test [3]: Tissue Factor, F3 (gene 2152)
In words: BSK_CASM3C_TissueFactor: BioMAP Diversity Plus: CASM3C Assay for Tissue Factor Biomarker Activity (AID 2283052).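 Further: cell surface tissue factor protein level read by ELISA.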 Particulars: primary human coronary artery smooth muscle cells; actives raise or lower the signal.

Read-out in test [4]: Interferon-gamma inducible Protein 10 (IP10), CXCL10 (gene 3627)
The experiment in a line: BSK_hDFCGF_IP10: BioMAP Diversity Plus: hDFCGF Assay for Interferon-gamma inducible Protein 10 (IP10) Biomarker Activity (AID 2283053). Particulars: primary human foreskin fibroblasts; actives raise or lower the signal. Put shortly:
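Cells: human dermal foreskin fibroblasts. Exposure: 24 h post-dosing. Detection: IP-10 ELISA, with values expressed against DMSO controls and fitted in both directions.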

Read-out in test [5]: Urokinase-type plasminogen activator receptor (uPAR), PLAUR (gene 5329)
In words: BSK_CASM3C_uPAR: BioMAP Diversity Plus: CASM3C Assay for Urokinase-type plasminogen activator receptor (uPAR) Biomarker Activity (AID 2283054).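 Further: cell-surface uPAR protein level quantified by ELISA.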 Particulars: primary human coronary artery smooth muscle cells; actives raise or lower the signal.

Read-out in test [6]: Vascular cell adhesion molecule 1 (VCAM1), VCAM1 (gene 7412)
The experiment in a line: BSK_CASM3C_VCAM1: BioMAP Diversity Plus: CASM3C Assay for Vascular cell adhesion molecule 1 (VCAM1) Biomarker Activity (AID 2283055).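 Further: VCAM-1 protein level quantified by ELISA on the cells.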 Particulars: primary human coronary artery smooth muscle cells; actives raise or lower the signal.

Read-out in test [7]: Collagen III, COL3A1 (gene 1281)
In words: BSK_hDFCGF_CollagenIII: BioMAP Diversity Plus: hDFCGF Assay for Collagen III Biomarker Activity (AID 2283056). Particulars: primary human foreskin fibroblasts; actives raise or lower the signal. Put shortly: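 Cells: human foreskin fibroblasts, primary. Dosing followed by 24 h incubation, then ELISA for collagen III. Both increases and decreases scored relative to DMSO.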

Read-out in test [8]: Epidermal growth factor receptor (EGFR), EGFR (gene 1956)
The experiment in a line: BSK_hDFCGF_EGFR: BioMAP Diversity Plus: hDFCGF Assay for Epidermal growth factor receptor (EGFR) Biomarker Activity (AID 2283057). Particulars: primary human foreskin fibroblasts; actives raise or lower the signal. Put shortly:
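Dosing human primary skin fibroblasts, then measuring surface EGFR by ELISA at 24 h, gives the endpoint; gains and losses relative to DMSO were fitted in both directions.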

Read-out in test [9]: Interleukin-8 (IL8), CXCL8 (gene 3576)
In words: BSK_hDFCGF_IL8: BioMAP Diversity Plus: hDFCGF Assay for Interleukin-8 (IL8) Biomarker Activity (AID 2283058). As to conditions: primary human foreskin fibroblasts; actives raise or lower the signal. Put shortly: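 IL-8 levels from compound-treated primary human fibroblasts were read by ELISA at 24 h, with DMSO serving as baseline for bidirectional fitting.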

Read-out in test [10]: Macrophage colony-stimulating factor (MCSF), CSF1 (gene 1435)
The experiment in a line: BSK_hDFCGF_MCSF: BioMAP Diversity Plus: hDFCGF Assay for Macrophage colony-stimulating factor (MCSF) Biomarker Activity (AID 2283060). As to conditions: primary human foreskin fibroblasts; actives raise or lower the signal. Summed up: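 M-CSF levels, determined by ELISA, are taken at 24 h after dosing human skin fibroblasts. Responses in either direction are fitted with DMSO serving as the baseline.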

Test [11] in a line: BSK_hDFCGF_SRB: Viability Assessment in the BioMAP Diversity Plus: hDFCGF Assay (AID 2283061).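 Further: cells exposed to compound for 24 h before the read.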 As to conditions: primary human foreskin fibroblasts. Summed up: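 Cells were dosed with test chemical, cultured 24 h, fixed with 10% TCA, then stained with 0.1% SRB and read at 560 nm. The fibroblasts were human foreskin primary cells, and DMSO served as baseline.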
Read-out in test [12]: TIMP metallopeptidase inhibitor 1 (TIMP1), TIMP1 (gene 7076)
In words: BSK_hDFCGF_TIMP1: BioMAP Diversity Plus: hDFCGF Assay for TIMP metallopeptidase inhibitor 1 (TIMP1) Biomarker Activity (AID 2283062). Particulars: primary human foreskin fibroblasts; actives raise or lower the signal. Summed up: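 Fibroblasts from human foreskin are treated with test chemical and harvested at 24 h. TIMP-1 is quantified by ELISA, and gain or loss of signal is scored against DMSO.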

Read-out in test [13]: Monokine induced gamma interferon (MIG), CXCL9 (gene 4283)
In words: BSK_hDFCGF_MIG: BioMAP Diversity Plus: hDFCGF Assay for Monokine induced gamma interferon (MIG) Biomarker Activity (AID 2283063). As to conditions: primary human foreskin fibroblasts; actives raise or lower the signal. Put shortly: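 MIG signal, determined by ELISA, reflects 24 h chemical exposure of human skin primary fibroblasts. DMSO serves as negative control and baseline.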

Read-out in test [14]: Matrix Metallopeptidase 1 (MMP1), MMP1 (gene 4312)
In words: BSK_hDFCGF_MMP1: BioMAP Diversity Plus: hDFCGF Assay for Matrix Metallopeptidase 1 (MMP1) Biomarker Activity (AID 2283064). As to conditions: primary human foreskin fibroblasts; actives raise or lower the signal. Put shortly: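 Human foreskin fibroblasts exposed to chemical for 24 h; MMP1 detected by ELISA, with DMSO as baseline for bidirectional fitting.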

Read-out in test [15]: Vascular cell adhesion molecule 1 (VCAM1), VCAM1 (gene 7412)
In words: BSK_hDFCGF_VCAM1: BioMAP Diversity Plus: hDFCGF Assay for Vascular cell adhesion molecule 1 (VCAM1) Biomarker Activity (AID 2283065).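 On AC50: VCAM-1 protein level quantified by ELISA after 24 h chemical exposure.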 Particulars: primary human foreskin fibroblasts; actives raise or lower the signal. Summed up:
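Cells are dosed, cultured for 24 h, then VCAM-1 is quantified by ELISA; signal increases and decreases are both fitted relative to DMSO.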

Read-out in test [16]: Plasminogen activator inhibitor-1 (PAI1), SERPINE1 (gene 5054)
The experiment in a line: BSK_hDFCGF_PAI1: BioMAP Diversity Plus: hDFCGF Assay for Plasminogen activator inhibitor-1 (PAI1) Biomarker Activity (AID 2283066). As to conditions: primary human foreskin fibroblasts; actives raise or lower the signal. Put shortly:
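Fibroblasts from human foreskin were treated with test chemical. After 24 h, PAI-1 was measured by ELISA. Activity was fitted in both directions relative to DMSO.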

Read-out in test [17]: Intercellular Adhesion Molecule 1 (ICAM1), ICAM1 (gene 3383)
The experiment in a line: BSK_KF3CT_ICAM1: BioMAP Diversity Plus: KF3CT Assay for Intercellular Adhesion Molecule 1 (ICAM1) Biomarker Activity (AID 2283067). Particulars: primary human keratinocytes with fibroblasts; actives raise or lower the signal. Put shortly:
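Dose the keratinocyte/fibroblast co-culture, wait 24 h, measure ICAM-1 by ELISA, then fit increases or decreases against DMSO. Cytotoxicity is checked in parallel cultures by SRB total-protein staining.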

Read-out in test [18]: Interferon-gamma inducible Protein 10 (IP10), CXCL10 (gene 3627)
The experiment in a line: BSK_KF3CT_IP10: BioMAP Diversity Plus: KF3CT Assay for Interferon-gamma inducible Protein 10 (IP10) Biomarker Activity (AID 2283068). As to conditions: primary human keratinocytes with fibroblasts; actives raise or lower the signal. Put shortly: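 In a primary skin co-culture of keratinocytes and fibroblasts, IP-10 is quantified by ELISA at 24 h after dosing. SRB staining of parallel wells monitors overt toxicity. Curves are fitted both directions against DMSO.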

The nature of test [19]: BSK_KF3CT_SRB: Viability Assessment in the BioMAP Diversity Plus: KF3CT Assay (AID 2283069).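 Further: fitted for both signal gain and loss against DMSO baseline.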 Particulars: primary human keratinocytes with fibroblasts. Summed up:
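Overt cytotoxicity is assessed as total protein by sulforhodamine B staining in parallel human skin co-cultures at 24 h after dosing. DMSO serves as negative control and baseline.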

Test [20] is described as follows: BSK_hDFCGF_Proliferation: Cell Proliferation Assessment in the BioMAP Diversity Plus: hDFCGF Assay (AID 2283059).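 Further: curves fitted for both rise and fall of signal versus DMSO baseline.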 Particulars: primary human foreskin fibroblasts. Summed up:
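Primary human foreskin fibroblasts, sub-confluent; […]; 10% TCA fix, 0.1% SRB stain, A560 total protein. Gain/loss fitted bidirectionally vs DMSO control.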

`COc1ccc(C(=O)/C(Br)=C\C(=O)O)cc1`: the AC50 – broadly, the midpoint of the concentration-response curve, whichever way the signal moves – in [1] was 23.8 µM (active) and 28.8 µM (active); in test [3], 4.22 µM (active) and 11.4 µM (active); in [4] it was 33.1 µM (active) and 32.6 µM (active); in [5] it was 13.4 µM (active) and 30.6 µM (active); in test [6], 12 µM (active) and 20 µM (active); in test [7], 13.6 µM (active). In addition, the AC50 in [8] was 29.1 µM (active); in test [9] it was 38.9 µM (active); in test [10] it was 15.4 µM (active) and 20 µM (active); in test [11] it was 29.4 µM (active); in test [12], 28.6 µM (active) and 20 µM (active); in test [13] it was 28 µM (active) and 31.3 µM (active). For the same compound, the half-maximal activity concentration (AC50) in [14] was 33.5 µM (active) and 30.7 µM (active); in test [15], 14.7 µM (active) and 7.59 µM (active); in test [16], 28.9 µM (active); in test [17], 20 µM (active); in test [18] it was 30.6 µM (active) and 30.2 µM (active); in test [19] it was 32 µM (active). The result in test [2], in [7], in test [8], in test [9], in [16] and in [19] was inactive.

For `CCCCCCOC(=O)CCCCC(=O)OCCCCCC`, the result in test [1], in test [2], in test [3], in [4], in test [5] and in test [6] was inactive. Besides, the result in test [7], in test [8], in test [9], in test [10], in test [11] and in test [12] was inactive. For the same compound, the outcome in [13], in test [14], in test [15], in [16], in test [17] and in test [18] was inactive. The outcome in test [19] was inactive.

On to `c1ccc(Nc2cccc3ccccc23)cc1`, for which the AC50 in test [1] is 31.3 µM (active); in test [2] it was 10.1 µM (active) and 7.36 µM (active); in test [3], 2.1 µM (active); in test [4] it was 30.3 µM (active) and 34.6 µM (active); in test [5], 10.5 µM (active); in [6], 7.35 µM (active). For the same compound, the AC50 in test [7] is 17.3 µM (active) and 13.9 µM (active); in [8], 32.5 µM (active); in [9] it was 35.1 µM (active) and 36.6 µM (active); in test [10], 20 µM (active) and 14.5 µM (active); in test [11], 32.7 µM (active) and 33.1 µM (active); in test [12], 29.6 µM (active) and 28.8 µM (active). Further, the AC50 in test [13] was 27.5 µM (active) and 23.4 µM (active); in [14], 30.7 µM (active) and 30 µM (active); in test [15], 21.2 µM (active) and 20 µM (active); in test [16], 13.1 µM (active) and 12.3 µM (active); in test [17] it was 30.7 µM (active) and 37.7 µM (active); in [18] it was 34.2 µM (active) and 35.7 µM (active). For the same compound, in test [19], the half-maximal activity concentration (AC50) was 31.8 µM (active) and 34.8 µM (active). Moreover, the result in [1], in test [3], in test [5], in test [6] and in test [8] was inactive.

As for `CC1=CC=C(C(C)C)CC1`, the result in [1], in [2], in test [3], in test [4], in test [5] and in [6] was inactive. The outcome in test [7], in test [8], in [9], in test [20], in test [10] and in test [11] was inactive. In addition, the outcome in test [12], in test [13], in test [14], in test [15], in test [16] and in test [17] was inactive. The outcome in [18] and in test [19] was inactive.

In the case of `O=C1CCCCCCCCCCC1`, the result in test [1], in test [2], in test [3], in test [4], in test [5] and in test [6] was inactive. Moreover, the outcome in test [7], in [8], in test [9], in [10], in test [11] and in [12] was inactive. The result in [13], in test [14], in test [15], in test [16], in [17] and in [18] was inactive. In addition, the outcome in test [19] was inactive.

For the compound `CCCCCCCO`, the result in test [1], in test [2], in test [3], in [4], in [5] and in [6] was inactive. The outcome in test [7], in [8], in test [9], in test [20], in test [10] and in test [11] was inactive. The result in [12], in test [13], in test [14], in test [15], in test [16] and in [17] was inactive. Also, the outcome in test [18] and in test [19] was inactive.
